Data taken from PubChem BioAssay AID463082 (The Scripps Research Institute Molecular Screening Center, 2010).
The whole screen tested about 330,000 compounds, of which about 4,900 (1.5%) were called active.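 The calls were made as follows: active = inhibition above the mean inhibition across the screen plus 3 SD (cut at about 25% in these data); inactive = the rest.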 Many of the other results were omitted from the sample, so actives are more common in it than they were.

These compounds were tested against Platelet-activating factor acetylhydrolase (Homo sapiens) (UniProt Q13093) (assay: inhibition of plasma PAF acetylhydrolase – biochemical, fluorescence polarization, human, primary screen (AID 463082;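 also: inhibitors block binding of the rhodamine activity-based probe so polarization drops; 0% = enzyme with DMSO and 100% = wells lacking pPAFAH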)). Details: recombinant pPAFAH, FP-rhodamine probe fluorescence polarization; at 3.39 µM; hits give high values.
Platelet-activating factor acetylhydrolase (Homo sapiens), sequence (Q13093 whole entry, looked up): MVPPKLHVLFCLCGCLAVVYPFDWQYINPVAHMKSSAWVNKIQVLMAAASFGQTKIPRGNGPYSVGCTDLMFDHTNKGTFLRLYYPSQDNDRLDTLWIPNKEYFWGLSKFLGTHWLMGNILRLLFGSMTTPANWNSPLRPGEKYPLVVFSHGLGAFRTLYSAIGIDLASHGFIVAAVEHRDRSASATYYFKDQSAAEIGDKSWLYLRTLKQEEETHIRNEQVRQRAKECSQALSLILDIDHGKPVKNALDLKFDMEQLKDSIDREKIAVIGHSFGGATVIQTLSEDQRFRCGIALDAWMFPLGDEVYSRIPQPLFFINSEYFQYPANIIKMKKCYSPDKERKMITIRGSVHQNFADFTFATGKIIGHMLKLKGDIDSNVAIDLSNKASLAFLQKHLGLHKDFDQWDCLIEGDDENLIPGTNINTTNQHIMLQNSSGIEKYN

inhibition, active:
CC(=O)N1CCN(C(=O)c2cc(-c3ccc(C)o3)nc3ccccc23)CC1 41%, CC(C)c1ccc(-c2noc(C3CCCN(S(C)(=O)=O)C3)n2)cc1 (stereo unspecified) 26.1%, Cc1ccc(C)c(NC(=O)CCC(=O)N/N=C2/CC(=O)CC(C)(C)C2)c1 34.2%, O=C(CCc1nnc2ccc(NCc3ccco3)nn12)Nc1cc(F)ccc1F 32.9%, COc1cccc(NS(=O)(=O)c2ccc3[nH]cc(C(=O)NCCCOC(C)C)c(=O)c3c2)c1 29%, Cc1cccc(C)c1Nc1nnc(SCC(=O)Nc2sccc2C#N)s1 27.6%, Cc1snc(SCc2c(F)cccc2Cl)c1C#N 24.7%, O=C(COC(=O)c1ccc(Oc2ccccc2)cc1)Nc1nnc(-c2ccccc2)o1 25%, CC1(OC(=O)C2CCCC2)C(=O)C=C2C=C(c3ccc(C#N)cc3)OC=C2C1=O (stereo unspecified) 52.5%, O=c1nc2s/c(=C\c3ccco3)c(=O)n2nc1Cc1ccccc1 25.7%, COc1ccccc1-n1c(-c2cc(-c3ccco3)[nH]n2)n[nH]c1=S 28.5%, COc1ccc(C(=O)NC(=S)Nc2ccccc2N2CCN(S(C)(=O)=O)CC2)cc1OC 51.7%, O=[N+]([O-])C(=c1ccc2c(c1)N1C3=C(CCCC3)CC3CCCCC31N=2)[N+](=O)[O-] (stereo unspecified) 33.6%, Nc1ccc2nc3c(=O)[nH]c(=S)[nH]c3nc2c1 47.8%, CCN(CCCNC(=O)c1ccc2c(c1)NC(=O)CN2C)c1cccc(C)c1 28%, CCOC(=O)c1c(C)oc2cc(Sc3ccccc3)c(O)c(O)c12 27.6%, COc1ccc(C2C(C#N)=C(N)Oc3cc(N)ccc32)cc1OC (stereo unspecified) 26%, CC(C)(C)NC(=O)NC(=O)COC(=O)CCC1CCCCC1 29.9%

inhibition, inactive:
CC(C)Nc1ccc(-n2nc3ccccc3[n+]2[O-])cc1 -0.33%, COc1cc(OC)c(/C=N/NC(=O)c2ccc([N+](=O)[O-])cc2)cc1Br 2.36%, O=C(Nc1cccn(Cc2c(Cl)cccc2Cl)c1=O)c1ccc(Cl)cc1 -3.34%, CCC(=O)c1ccc(OCC(=O)Nc2ccc(N3CCCCC3)cc2)cc1 3.34%, CC(NS(=O)(=O)c1ccc(Br)cc1)C(=O)NCC1CCCO1 (stereo unspecified) 1.93%, Cc1ccc(C)c(NC(=O)CCC(=O)NNC(=O)c2cccs2)c1 4.49%, COc1ccccc1N(CC(=O)Nc1ccc(C)cc1Cl)S(=O)(=O)c1cccs1 6.13%, COc1cccc(COC(=O)C2CCN(S(=O)(=O)c3cccs3)CC2)c1OC 0.21%, COc1cccc(CNC(=O)C2CCCN(S(=O)(=O)N3CC(C)CC(C)C3)C2)c1 (stereo unspecified) 2.82%, CN(CC(=O)Nc1ccc(OC(F)F)cc1)S(=O)(=O)/C=C/c1ccccc1 5.82%, Cc1cccc(CCNS(=O)(=O)c2ccc3c(c2)NC(=O)CO3)c1 9.07%, O=C(NCCCN1CCCC1=O)c1cccc(S(=O)(=O)NCc2ccccc2)c1 5.61%, CC(C)C(C)(C#N)NC(=O)CSc1nc2scc(-c3ccccc3)c2c(=O)[nH]1 (stereo unspecified) 11.1%, O=C(Cc1cccs1)N1CCCC(c2nc(-c3ccc(S(=O)(=O)N4CCCC4)cc3)no2)C1 (stereo unspecified) 3.46%, O=C(CCN1CCN(c2ccccc2)CC1)NNC(=S)Nc1ccccc1 3.64%, NC(=O)c1ccsc1NC(=O)c1ccco1 3.89%, C=CCn1c(=S)[nH]c2nc3c(cc2c1=O)COC(C)(C)C3 -1.93%, CCCCN1C(=O)CCC(C(=O)O)C1c1ccc(OC)cc1 (stereo unspecified) 2.74%, Cc1cc(=O)oc2c(C)c(OCC(=O)NCCc3ccc(S(N)(=O)=O)cc3)ccc12 1.13%, Cc1ccc(O/C=C2\OC(=O)c3ccccc32)cc1 -0.55%, COc1ccccc1C(=O)N(Cc1ccc(C)o1)C1CCS(=O)(=O)C1 (stereo unspecified) 0.97%, COc1cccc(CNC(C)C(=O)Nc2ccc(S(=O)(=O)N3CCCC3)cc2)c1 (stereo unspecified) -5.3%, Cc1cccc(C)c1NC(=O)CCS(=O)(=O)c1cccc2nsnc12 -6.43%, O=C(COc1ccc(S(=O)(=O)NCc2ccccc2)cc1)N1CCOCC1 4.78%, O=C(NC(=S)Nc1cccc2c(O)cccc12)c1cccc(Br)c1 8.85%, COc1cc(-c2noc(C3CCCN(S(=O)(=O)c4cccc(Cl)c4)C3)n2)cc(OC)c1OC (stereo unspecified) 1.19%, O=C(COC(=O)Cc1ccc(Br)cc1)Nc1ccc(N2CCOCC2)cc1 6.93%, Cc1c(S(=O)(=O)NCc2ccccc2)c(=O)n(C)c(=O)n1C 3.56%, CC(C)N(C(=O)CSc1nnc(NC2CC2)s1)c1ccccc1 -0.35%, CCCCOc1ccc(N(CC(=O)NCC2CCCO2)C(=O)CCC(=O)Nc2cc(C)ccn2)cc1 (stereo unspecified) 10.7%, Cc1ccccc1C(=O)Nc1cccc(-c2nnc(SCC(=O)O)n2C)c1 -1.6%, O=C(NCc1ccc(F)cc1)C(c1ccccc1)N(C(=O)c1csnn1)C1CC1 (stereo unspecified) -2.59%, Cn1c(NC(=O)c2ccco2)c(-c2ccccc2Cl)c(=O)c2ccccc21 1.1%, CC(CC(=O)Nc1ccc(F)cc1F)S(=O)(=O)c1ccc2c(c1)NC(=O)CO2 (stereo unspecified) 0.8%, N#CCc1c(C#N)c(N)nc(N2CCCC2)c1C#N -3.2%, COc1ccccc1NC(=O)Nc1nnc(Cc2ccc(F)cc2)s1 1.88%, CN(C)C(=O)c1nc2ccc(Cl)cn2c1CN1CCN(c2ncccn2)CC1 -1.11%, CCOc1ccc(S(=O)(=O)NCCC(=O)NCC2CCCO2)cc1 (stereo unspecified) -0.87%, Cc1csc(SCC(=O)Nc2sccc2C#N)n1 11.3%, C=C(C)CNC(=S)N/N=C/c1ccccc1OCC(=O)O 0.9%, O=C(CSc1ccc(-c2ccc(Br)cc2)nn1)NCC1CCCO1 (stereo unspecified) 3.46%, COCCn1c(=O)[nH]c(=O)c2cc(C(=O)c3cc(OC)ccc3O)cnc21 -1.8%, Cc1ccc(S(=O)(=O)N(CC(=O)Nc2cccnc2)c2ccc(Br)cc2)cc1 3.28%, Cc1cc(-c2csc(N)n2)c(C)n1Cc1ccccc1 12.4%, O=C(OCC1OC(Oc2ccc(O)cc2)C(O)C(O)C1O)c1ccccc1 (stereo unspecified) 3.51%, CNC(=S)NNC(=O)c1oc2nc(-c3ccccc3)cc(-c3ccco3)c2c1N 11%, CC(=O)Nc1cccc(Nc2nc(-c3cccs3)nc3ccccc23)c1 -12.8%, O=C(COC(=O)c1ccc(S(=O)(=O)N2CCc3ccccc3C2)cc1)NC(=O)NCc1ccco1 -5.65%, S=c1nccc(-c2cc(Cl)sc2Cl)[nH]1 4.56%, CN1CCN(c2ccc(S(=O)(=O)N3CCCCC3)cc2NC(=O)Cc2ccccc2F)CC1 -3.62%, COC(=O)[C@]1(C)CCC[C@@]2(C)C3CC[C@]4(OC(C)=O)C[C@@]3(CCC21)CC4=NO (stereo partly specified) -4.31%, COc1cc(NS(=O)(=O)c2ccc(NC(C)=O)cc2)cc(OC)c1 2.89%, O=C(CCCN1C(=O)CCC1=O)Nc1ccc(Cl)c(C(F)(F)F)c1 5.28%, C=CCOc1ccc(/C=C2\SC(=S)N(CCC(=O)O)C2=O)cc1 10.2%, CC(C)CNC(=O)C(=O)Nc1ccc(N(C)C)cc1 -8.71%, CC/C(O)=C1\C(=O)CC(C)(C)CC1=NCCc1nc2ccccc2[nH]1 -2.43%, CC1CC1C(=O)OCC(=O)Nc1cccc(F)c1 (stereo unspecified) 13.3%, COC(=O)CN1C(=O)[C@H]2[C@@H](/C=C/c3ccccc3)N3C(=O)CN(Cc4ccccc4)C(=O)[C@@]3(Cc3ccccc3)[C@H]2C1=O 3.66%, Cc1cccc(C)c1N1CCN(S(=O)(=O)N2CCCCC2)CC1 0.66%, CCOC(=O)CNC(=O)/C(=C\c1ccc(F)cc1)NC(=O)c1ccccc1 -2.32%, Cc1ccc(-n2nc3ccc(NC(=O)/C=C/c4ccco4)cc3n2)cc1C -3.71%, Cc1ccc(N2NC(=O)/C(=C/C=C/c3ccco3)C2=O)cc1C 21.3%, COc1ccccc1-n1cn[nH]c1=S 6.13%, O=C1CSc2ccc(C(=O)NCc3ccccn3)cc2N1 0.84%, Cc1cccc(C(=O)Nc2ccc(C(=O)/C=C/c3cccs3)cc2)c1 -9.49%, CC(=O)N1CCN(C(=O)c2cccc(S(=O)(=O)Nc3ccc(C)cc3)c2)CC1 19.9%, Cc1ccccc1Nc1nnc(SCC(=O)c2cc3ccccc3o2)s1 2.17%, Cc1cc(C)c2c(Cn3ccnc3)cc(=O)oc2c1 -1.95%
